Laboratory results from PubChem BioAssay (NCATS).
Records with an inconclusive call do not appear. Calls of active or inactive are those of the source. Unless noted, calls follow the shape of the dose curve; as a rule, active = well fitted curve in the direction sought with a large enough effect; inconclusive = small, poorly fitted or top-dose-only effect, or another doubt; inactive = no such curve, though single readings can be large; an effect the other way counts as inactive or inconclusive.

Key:
[1] = Cell Viability - LYMP2-025 (AID 976); also: series mostly up to about 92 µM
Outline: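 Luminescent ATP readout after 24 hr treatment of a human lymphoblastoid line (LYMP2-025, 2500 cells/well, 37 C). Reagent developed 30 min at room temperature; AC50 fitted with the Hill equation.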

[2] = Cell Viability - LYMP2-002 (AID 977);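 also: series mostly up to about 92 µM; compound exposure lasted 24 h at 37 °C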
Outline: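 Human lymphoblastoid cells (2500/well) in complete medium were preincubated 5 hr at 37 C, then exposed to compounds for 24 hr at 37 C. Intracellular ATP was read by CellTiter-Glo luminescence; AC50 came from Hill-equation concentration-response fits.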

[3] = Cell Viability - LYMP2-006 (AID 978); also: series mostly up to about 92 µM; nearly all actives have a fitted effect of over 60% in size
Outline: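 Human lymphoblastoid cells (LYMP2-006), 2500/well in complete medium, were treated with compound for 24 hr at 37 C. Cellular ATP was read by CellTiter-Glo luminescence after 30 min, and AC50 values came from Hill-equation fits of concentration-response data.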

[4] = Cell Viability - LYMP2-007 (AID 979);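 also: cells exposed to compound for 24 h before reading; nearly all actives have a fitted effect of over 60% in size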
Outline: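 Measured via luciferase-based ATP quantitation: lymphoblastoid cells, 24 hr compound exposure at 37 C, AC50 from Hill fits.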

[5] = Cell Viability - LYMP2-008 (AID 980); also: nearly all actives have a fitted effect of over 60% in size
Outline: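 Measured: ATP-dependent luminescence, proportional to viable cell number, in human lymphoblastoid cells treated 24 hr with compound in complete culture medium. Values are AC50s from Hill-equation modelling of qHTS titrations.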

[6] = Cell Viability - LYMP2-010 (AID 981); also: nearly all actives have a fitted effect of over 55% in size
Outline: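 This 24 hr viability screen uses LYMP2-010 lymphoblastoid cells, quantifies ATP via luciferase luminescence, and derives AC50 from Hill fits of qHTS concentration-response data.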

[7] = Cell Viability - LYMP2-012 (AID 982);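 also: cellular ATP by luciferase luminescence where a drop means cytotoxicity; cells exposed to compound for one day before reading; nearly all actives have a fitted effect of over 55% in size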
[8] = Cell Viability - LYMP2-014 (AID 983); also: series mostly up to about 92 µM; nearly all actives have a fitted effect of over 50% in size
Outline: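 Quantitative HTS in lymphoblastoid cells: 24 hr compound exposure, then CellTiter-Glo ATP luminescence. Positive control was tetraoctylammonium bromide, 6.4pM to 92 uM.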

[9] = Cell Viability - LYMP2-016 (AID 984); also: nearly all actives have a fitted effect of over 55% in size
Outline: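 Human lymphoblastoid LYMP2-016 cells, 2500 per well, treated with compounds for 24 h at 37 C. Viability read as intracellular ATP by CellTiter-Glo luminescence after 30 min at room temperature; AC50 from Hill fits of concentration-response.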

[10] = Cell Viability - LYMP2-018 (AID 985); also: nearly all actives have a fitted effect of over 50% in size
Outline: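 In this qHTS viability assay, cells are treated for 24 hr and cellular ATP is quantified by luciferase-based luminescence, with tetraoctylammonium bromide as positive control.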

[11] = Cell Viability - LYMP2-020 (AID 986); also: series mostly up to about 92 µM; nearly all actives have a fitted effect of over 55% in size
Outline: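 Cells at 2500 per well receive a 24 hr compound exposure at 37 C. Viability is measured as ATP-dependent luciferase luminescence, with AC50 modeled from qHTS concentration-response curves.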

[12] = Cell Viability - LYMP2-022 (AID 987); also: nearly all actives have a fitted effect of over 55% in size
Outline: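 In this qHTS cytotoxicity screen, compound titrations were incubated 24 hr at 37 C with human lymphoblastoid cells in complete medium. Luciferase-based ATP luminescence provided the viability signal.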

[13] = Cell Viability - LYMP2-024 (AID 988); also: nearly all actives have a fitted effect of over 60% in size
Outline: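 Cells at 2500 per well received compound for 24 hr after a 5 hr settling period. Viability was scored by CellTiter-Glo luminescence, with AC50 from Hill fits.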

[14] = Cell Viability - LYMP2-026 (AID 989); also: nearly all actives have a fitted effect of over 50% in size
Outline: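 Acute toxicity screen in complete culture medium, with 24 hr compound exposure at 37 C. Viability read as cellular ATP via luciferase reaction, with tetraoctylammonium bromide (6.4pM to 92 uM) as positive control.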

[15] = Cell Viability - LYMP1-002 - Assay at 24 hr (AID 993)
Outline: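 Viability was judged from intracellular ATP using a luciferase read-out, following a 24-hour compound incubation at 37 C of lymphoblastoid cells seeded at 2500 per well. Concentration-response data were fitted to the Hill equation for AC50.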

[16] = target: Bile acid receptor (Homo sapiens) (UniProt Q96RI1); assay: qHTS assay for small molecule antagonists of farnesoid X receptor signaling (AID 588526; calls by dose curve)
Chain of Bile acid receptor (Homo sapiens) (Q96RI1 whole entry, looked up): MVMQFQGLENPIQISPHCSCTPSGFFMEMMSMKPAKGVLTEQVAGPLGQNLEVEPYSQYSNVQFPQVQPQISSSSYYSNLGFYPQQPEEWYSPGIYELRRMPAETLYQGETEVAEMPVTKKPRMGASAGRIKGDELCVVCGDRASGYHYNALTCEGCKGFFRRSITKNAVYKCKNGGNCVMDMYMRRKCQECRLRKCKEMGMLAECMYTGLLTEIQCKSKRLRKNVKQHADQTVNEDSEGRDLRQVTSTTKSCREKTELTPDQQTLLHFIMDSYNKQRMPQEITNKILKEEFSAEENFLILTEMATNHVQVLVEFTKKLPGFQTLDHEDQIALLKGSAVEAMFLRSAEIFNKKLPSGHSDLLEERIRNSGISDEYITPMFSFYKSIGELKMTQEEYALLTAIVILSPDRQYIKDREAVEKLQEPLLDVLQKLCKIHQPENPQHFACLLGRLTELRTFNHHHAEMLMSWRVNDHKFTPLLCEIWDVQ
Outline: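 Beta-lactamase reporter antagonist mode: HEK293T FXR-UAS-bla cells, titrated compound, CDCA stimulation, 16 h 37 C, CCF4 dye 2 h RT. Data normalized to CDCA 50 uM and DMSO; Hill-fit IC50.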

[17] = target: Glutathione peroxidase 1 (Homo sapiens) (UniProt P07203); assay: Primary qHTS Assay for Inhibitors of Recombinant Selenoprotein Glutathione Peroxidase 1 (GPX1) (AID 1845191); also: nearly all actives have a fitted effect of over 65% in size
Chain of Glutathione peroxidase 1 (Homo sapiens) (P07203 whole entry, looked up): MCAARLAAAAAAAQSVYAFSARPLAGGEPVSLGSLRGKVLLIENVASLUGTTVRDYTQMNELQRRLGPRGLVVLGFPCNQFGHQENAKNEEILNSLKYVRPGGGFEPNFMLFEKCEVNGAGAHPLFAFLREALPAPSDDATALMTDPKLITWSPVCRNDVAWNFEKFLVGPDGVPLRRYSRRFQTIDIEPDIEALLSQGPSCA
Outline: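 NADPH consumption tracked by fluorescence at 340/450 nm between t=0 and t=15 min, room temperature. Final mix: 10 nM GPX1, 100 nM glutathione reductase, 1 mM GSH, 0.5 mM NADPH, 0.5 mM cumene hydroperoxide, 0.01% BSA; 30 min compound–enzyme preincubation.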

Measured: Potency

CC12CCC(CC1=O)C2(C)C (configuration not stated)
not listed: [16] | [17]
inactive: all other assays above

O=C(O)CCCCCCCCC(=O)O
inactive: [16]

CCCCCC/C=C\CCCCCCCC(=O)O
inactive: [17]
